From PubChem
IL1B secr inh: inhibitors of inflammasome signaling (IL-1 beta secretion). activity change, % at 57.5 µM. AID 743279. 360,000 compounds, 4.7% hits. THP-1 LPS/ATP IL-1B secretion, AlphaLISA, 16 h; stronger effect = lower value; in the data active = activity change below about -50%; inconclusive = mostly about -30% to -49%
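THP-1 cells pretreated 1 hr with compounds (up to 57.5 uM final), then stimulated with LPS (250 ng/mL final) plus ATP (1.25 mM final); secreted IL-1B measured by AlphaLISA after 16 hr, decreased signal indicating inhibition.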
SW480 rereplic: inducers of DNA re-replication in SW480 colon cancer cells; AID 624297; Potency, µM (top dose mostly 46.1 µM), hits mostly activators; SW480 DNA re-replication, Hoechst DNA content imaging, 48 h; 340,000 compounds, 1.8% hits; note: nearly all actives have a fitted effect of over 55% in size
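Per well, 250 cells were exposed to pinned compound for 48 hr. Nuclear DNA was visualised with Hoechst (40 min, 37 C) and total object intensity recorded by fluorescence scanning.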
TDP1 cell noCPT: qHTS for Inhibitors of human tyrosyl-DNA phosphodiesterase 1 (TDP1): qHTS in cells in absence of CPT; DT40 Tdp1-/- hTDP1 cells, no CPT, ATP luminescence, 48 h; Potency, µM (top dose mostly 46.2 µM), actives largely listed as inhibitors; 420,000 compounds, 15% hits; note: nearly all actives have a fitted effect of over 55% in size
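DT40 Tdp1-/-;hTDP1 cells, no CPT (DMSO vehicle only), 400 cells/well; compounds pin-transferred; ≥48 hr, 37 °C; CellTiter-Glo 30 min RT dark, luminescence read.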
TDP1 cell CPT: growth inhibition of DT40 Tdp1-/-;hTDP1 cells with camptothecin (screen for TDP1 inhibitors). 420,000 compounds, 12% hits. Potency, µM (doses to about 46.2 µM), actives largely listed as inhibitors. AID 686979. chicken DT40 Tdp1-/-;hTDP1 cells + 20 nM CPT, ATP luminescence, 48 h; note: nearly all actives have a fitted effect of over 55% in size
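Chicken DT40 Tdp1-/- cells stably complemented with human TDP1 were seeded at 400 cells/well in medium containing 20 nM camptothecin, exposed to pin-transferred compounds, and grown at 37 °C for at least 48 hr. Viability was read as ATP luminescence.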
Chronic BCR inh: blocks chronic active B-cell receptor signaling. ABC-DLBCL IkBa-CBG/CBR reporter, luminescence ratio, 4 h. Potency, µM (top dose mostly 46.1 µM), most hits filed as inhibitors. 340,000 compounds, 0.05% hits. AID 493014; active = well fitted inhibition curve with a large enough effect in the signal ratio, with a control signal flat, not every such curve was filed as active; inconclusive = small, poorly fitted or top-dose-only effect, or effect the other way, or a change in a side signal; the % refers to the signal ratio
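TMD8 ABC-DLBCL cells carrying doxycycline-inducible green luciferase fused to IkappaBalpha plus unfused red luciferase were exposed to compounds (up to 46 uM) for 4 hrs at 37C. Activity came from the overlap-corrected green/red luminescence ratio.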
MCF10A rerep: DNA re-replication induction in MCF 10a cells | Potency, µM (series often up to 46.1 µM), hits mostly activators | 350,000 compounds, 2.9% hits | MCF 10A DNA re-replication, Hoechst nuclear intensity, 48 h | AID 624296; note: nearly all actives have a fitted effect of over 50% in size
A number is an active result; n = inactive; u = inconclusive; x = no result given. A selection: hits, their analogues and other compounds. The true share with any hit is near 19%. Unless noted, calls come from the whole dose curve; as a rule, active = well fitted curve in the direction sought with a large enough effect; inconclusive = small, poorly fitted or top-dose-only effect, or another doubt; inactive = no such curve, though single readings can be large; an effect the other way counts as inactive or inconclusive.

SMILES	IL1B secr inh	SW480 rereplic	TDP1 cell noCPT	TDP1 cell CPT	Chronic BCR inh	MCF10A rerep
COc1ccc(Nc2nccc(-c3cccc(N)c3)n2)cc1	-87	u	u	u	u	u
CCOC(=O)CSC1=Nc2ccccc2C2=NC(CCC(=O)NCc3ccccc3)C(=O)N12 (centres undefined)	x	x	u	u	n	x
CSc1ccc(C2C(C#N)=C(N)Oc3cc4c(cc32)OCO4)cc1 (centres undefined)	n	u	u	21µM	x	u
Cc1ccc(-c2cc(-c3c(C)nn(C)c(=O)c3N)[nH]n2)cc1	n	n	9.2µM	16µM	n	n
O=C(c1c(F)cccc1F)N1CCCC(c2nc(-c3ccc(F)cc3)no2)C1 (centres undefined)	n	u	16.4µM	23.1µM	n	u
Cc1cc(/C=C2/SC(=S)N(c3cccc(Cl)c3)C2=O)c(C)n1-c1cccnc1	-64	n	2.1µM	2.6µM	x	u
O=S(=O)(c1ccccc1)N1CCC[C@@]2(CCN(c3ccncc3)C2)C1	x	x	18µM	u	x	x
C/C(=N\NC(=S)NCc1ccccc1)c1ccc2c(c1)OCCO2	n	n	23.1µM	16.4µM	u	n
O=C(NC(=S)Nc1ccc2c(c1)OCCO2)c1cccc(Br)c1	n	n	u	15µM	u	n
Cc1oc2ncn(C)c(=O)c2c1C(=O)NCCCN1CCCC(C)C1 (centres undefined)	x	x	n	n	x	x
O=C(C1CCC1)N1CCc2cc(S(=O)(=O)NCc3ccc(F)cc3)ccc21	x	x	n	u	x	x
COc1cc(C(C(=O)NCc2ccccc2)N(C(=O)c2snc(C(N)=O)c2N)C2CCCC2)cc(OC)c1OC (centres undefined)	n	n	n	n	n	n
COc1ccc2c(c1)nc(-c1cccc(Br)c1)c(=O)n2C(c1ccccn1)c1nc2ccccc2[nH]1 (centres undefined)	n	x	u	u	x	x
c1ccc(Nc2nc(-c3cccs3)cs2)nc1	n	n	u	u	u	n
COc1ccc(CNC(=O)C2CCN(S(=O)(=O)c3c(C)n[nH]c3C)CC2)cc1	n	n	n	n	n	n
C[C@@H]1COC(=O)[C@@H](CC(=O)OC(C)(C)C)C/C=C\C[C@H](CC(=O)N(CCO)Cc2ccccc2)C(=O)N1	n	n	u	u	n	n
CCOC(=O)N(C)C[C@@H]1OCc2ccccc2-c2c(n(C)c3ccccc23)C(=O)N([C@H](C)CO)C[C@H]1C	n	x	u	u	x	x
O=C(Nc1cccc(F)c1)N1CCCC2(CCN(C(=O)c3cccc(F)c3)CC2)C1	x	x	n	n	x	x
Cc1[nH]c2ccccc2c1/C=N/NC(=S)NC(C)C	n	n	u	u	n	n
CCOc1ccc(NC(=O)c2cnn3c2NC(C)=C(C(=O)Nc2ccc(Cl)cc2)C3c2ccc(OC)c(OC)c2)cc1 (centres undefined)	x	x	10µM	23µM	x	x
CC(C)(C)N1C(=O)c2ccccc2NC(=O)C1C(=O)NCCOc1ccccc1 (centres undefined)	n	x	u	n	x	x
CO/N=C/c1ccc(Oc2ccc(C)cc2)c([N+](=O)[O-])c1	n	n	21µM	u	u	n
O=C(CCN1CCN(c2ccc([N+](=O)[O-])cc2)CC1)c1ccc(Cl)cc1	n	u	4.6µM	3.7µM	n	u
CCCCC(O)(CCCC)C(=O)NN(C(=O)c1cccnc1Cl)c1ccccc1	n	n	n	n	u	n
COc1ccc(-c2nnc(SCC(=O)Nc3cccc(Cl)c3C)nc2-c2ccc(OC)cc2)cc1	x	x	10µM	u	n	x
Cc1cc(=O)n(C(C)C(=O)NCc2ccccc2Cl)c2c1c(C)nn2-c1ccccc1 (centres undefined)	x	x	n	n	x	x
O=C(Nc1ccccc1)c1cccc2c(-c3cccnc3)coc12	n	x	15µM	21µM	x	x
